Screening results deposited in PubChem by several laboratories.
Sampled rows, rich in hits. Any-hit rate of the full collection: about 1.6%.
PABP FP inh: PABP poly(A) RNA binding inhibitors, primary screen, biochemical, fluorescence polarization, uHTS; Polyadenylate-binding protein 1 (Homo sapiens), P11940; inhibition, % at 35 µM; 1% of 290,000 active;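 note: calls also rest on retests at 20 µM and on dose response follow-up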
eIF4H FP inh: human eIF4H binding inhibitors, primary screen, translation initiation inhibitor project, biochemical, uHTS, fluorescence polarization; Eukaryotic translation initiation factor 4H (Homo sapiens), Q15056; eIF4H fluorescence polarization binding assay; inhibition, % at 35 µM; 0.94% of 290,000 active;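 note: calls also rest on retests at 20 µM and on dose response follow-up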
PERK inhibitor: block of dimerizer-induced PERK translation repression, primary screen, PERK inhibitor project, CHO PERK-DD cells, SEAP luminescence, HTS. inhibition, % at 5.6 µM. CHO PERK-DD fusion, SEAP luminescence translation reporter. 0.17% of 220,000 active;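 active = inhibition above the mean inhibition of all tested compounds plus 3 SD, set separately per screening campaign, cut at about 2.9% in these data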;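 note: PERK kinase domain activated by AP20187 dimerizer at 100 nM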
MLLE-PAM2 inh: inhibitors of PABP1 MLLE–PAM2 peptide binding, primary screen, biochemical, fluorescence polarization, FITC-PAM2, GST-MLLE; Polyadenylate-binding protein 1 (Homo sapiens), P11940; AID 588489, 2011; inhibition, % at 20 µM; 0.36% of 360,000 active; in the data active = inhibition above about 35%, passing the limit was not always enough
eIF4E-4G inh: eIF4E–eIF4G protein interaction inhibitors, primary screen, biochemical, uHTS, TR-FRET, eIF4GI fragment; Eukaryotic translation initiation factor 4E (Mus musculus) + Eukaryotic translation …; TR-FRET eIF4E-eIF4GI(517-606) binding, 2 h; inhibition, % at 21.7 µM; 0.37% of 220,000 active; AID 782, 2007;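 active = inhibition above about 30%, limit read from the data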
Large screens that a line does not name were inactive; [ ] = another dose, or the depositor's remark. Unless noted, the rule behind the calls is not given here.

Cc1ccccc1-c1n[nH]nc1C1=CC(=O)CC(C)(C)C1	none (no result: PABP FP inh, eIF4H FP inh, PERK inhibitor, eIF4E-4G inh)
CCCCCc1c(O)nc(SCCN(C)C)[nH]c1=O	none
O=C(Nc1ccc(F)cc1)NC1CCN(Cc2nnnn2Cc2ccco2)CC1	PABP FP inh 53, eIF4H FP inh 74
O=C(Nc1nc(-c2ccco2)c(-c2ccco2)s1)C1CC(=O)N(c2ccc3c(c2)OCCO3)C1 (stereo not drawn)	PABP FP inh 88, eIF4H FP inh 84
CC(C)c1ccc(NC(=O)CN2C(=O)NC3(CCCCCCC3)C2=O)cc1	none (no result: PABP FP inh, eIF4H FP inh, PERK inhibitor, eIF4E-4G inh)
O=C1CCC(C(=O)N2CCc3ccccc3C2)CN1CCCN1CCOCC1 (stereo not drawn)	none (no result: PERK inhibitor, eIF4E-4G inh)
COc1ccc(NC(=O)CN2C(=O)S/C(=C/c3cccn3-c3ccc(C(=O)O)cc3)C2=O)cc1	PABP FP inh 80, eIF4H FP inh 87 (no result: PERK inhibitor, eIF4E-4G inh)
CC1(C(=O)NCc2ccccc2)CCC(=O)N1CCOc1ccccc1 (stereo not drawn)	none (no result: PABP FP inh, eIF4H FP inh, PERK inhibitor, eIF4E-4G inh)
CCSC1=N/C(=C\c2ccc3c(c2)OCO3)C(=O)S1	none
CCNC(=O)OCCC12CC3CC(CC(C3)C1)C2	PABP FP inh 89
O=C1N=C(N2C=CC(=C3C=CNC=C3)C=C2)/C(=C/N=NC(=O)c2ccccc2O)S1	MLLE-PAM2 inh 48 (no result: PABP FP inh, eIF4H FP inh, PERK inhibitor, eIF4E-4G inh)
O=C(CSc1nnc(-c2ccco2)c(-c2ccco2)n1)Nc1ccccc1	PABP FP inh 91, eIF4H FP inh 96
CCN(CC)C(=O)C(=O)N/N=C/c1cccs1	PERK inhibitor 3.1
CCOC(=O)C(C)Sc1ccc2nnc(-c3ccc(F)cc3)n2n1 (stereo not drawn)	eIF4E-4G inh 51
N#Cc1c(NC(=O)c2ccc(Cn3cc(Br)cn3)o2)sc2c1CCCCC2	none
O=C1CN(C(=O)COC(=O)c2cc(Cl)ccc2[N+](=O)[O-])c2ccccc2N1	none (no result: PABP FP inh, eIF4H FP inh, PERK inhibitor, eIF4E-4G inh)
O=C(O)c1cc(C(=O)O)cc(-c2ccc(/C=c3/sc4nc5ccccc5n4c3=O)o2)c1	eIF4H FP inh 56 (no result: MLLE-PAM2 inh)
COc1ccc2[nH]c(=O)c(CN(Cc3cccs3)C(=S)NCC3CCCO3)cc2c1 (stereo not drawn)	eIF4E-4G inh 71
O=C1c2ccccc2CC1Sc1nnc(-c2ccncc2)o1 (stereo not drawn)	PABP FP inh 72, eIF4H FP inh 4.2
O=c1cc(CSc2nnnn2-c2ccccc2)[nH]c2[nH]n(-c3ccccc3)c(=O)c12	PABP FP inh 62, eIF4H FP inh 79
O=Cc1ccc(-c2cc(Cl)ccc2Cl)[nH]1	PERK inhibitor 3.3
CCn1c(CSc2nnc3ccccn23)nc2cc(C(=O)O)ccc21	PABP FP inh 128, eIF4H FP inh 129
Cc1ccc(OCC(=O)c2cc(C)n(C)c2C)c([N+](=O)[O-])n1	eIF4H FP inh 76
COC(=O)c1c(C)[nH]c(C(C)=O)c1C	PERK inhibitor 3.0
O=c1[nH]c(Cc2ccc(F)cc2)nc2scc(-c3ccc(F)cc3)c12	none
C[C@@H](CN1C(=O)C(=O)NC[C@@H]1C)NC(=O)CC12CC3CC(CC(C3)C1)C2	none (no result: PERK inhibitor, eIF4E-4G inh)
NC(=O)c1nsc(C(=O)N(c2ccccc2)C(C(=O)NC2CCCCC2)c2ccc(O)cc2)c1N (stereo not drawn)	none (no result: PERK inhibitor, eIF4E-4G inh)
Cc1ccc(NC(=O)COC(=O)c2c[nH]c3ccccc23)cc1C	none (no result: PABP FP inh, eIF4H FP inh, PERK inhibitor, eIF4E-4G inh)
CCc1ccc(NC(=O)C(=O)NNC(=O)c2ccc(OC)cc2)cc1	none (no result: PERK inhibitor, eIF4E-4G inh)
COC(=O)/C=c1/s/c(=C(/C#N)C(=O)N2CCCCC2)n(-c2ccccc2)c1=O	none
O=C(N/C(=C/c1ccccc1Cl)C(=O)N1CCCCC1)c1ccco1	none (no result: PERK inhibitor, eIF4E-4G inh)
O=C1c2ccccc2-c2n[nH]c3cccc1c23	MLLE-PAM2 inh 73 (no result: PABP FP inh, eIF4H FP inh, PERK inhibitor, eIF4E-4G inh)
COc1ccc(C(=S)N2CCN(c3ccccc3Cl)CC2)cc1OC	MLLE-PAM2 inh 40
CCc1ccc(C(=O)NNC(=O)OC)cc1	eIF4E-4G inh 72
Cc1ccc(S(=O)(=O)NCC(=O)N(CC2CCCO2)C(C(=O)NCC2CCCO2)C(C)C)cc1 (stereo not drawn)	none (no result: PERK inhibitor, eIF4E-4G inh)
C#CCN(C(=O)Nc1ccccc1)c1ccccc1	PABP FP inh 59, eIF4H FP inh 3.2
FC(F)(F)c1cccc(NC(=S)NCc2ccccn2)c1	none
CCSc1nnc(-c2ccccc2NC(=O)CC)c(=O)[nH]1	none
COc1cccc(-c2nc(=S)c3c(o2)CCCC3)c1	MLLE-PAM2 inh 45
O=C1C2CC=C(Cl)CC2C(=O)N1CN(Cc1ccco1)CN1C(=O)C2CC=C(Cl)CC2C1=O (stereo not drawn)	PABP FP inh 54, eIF4H FP inh 66
Cc1ccc(-c2cnc3c(c2)C(=O)N([C@H](C)CO)C[C@@H](C)[C@@H](CN(C)C(=O)Cc2ccccc2)O3)cc1	none (no result: PABP FP inh, eIF4H FP inh, PERK inhibitor, eIF4E-4G inh)
NS(=O)(=O)c1ccc(CCNC(=O)C2Cc3ccccc3CN2C(=O)c2ccco2)cc1 (stereo not drawn)	none
CCc1nnc(NC(=O)Cc2ccc(OCc3c(C)noc3C)cc2)s1	eIF4E-4G inh 65
CCOC(=O)CC1=C(C(=O)OCC)C(c2ccc(C)o2)C(C#N)=C(N)O1 (stereo not drawn)	PABP FP inh 79, eIF4H FP inh 92, MLLE-PAM2 inh 50
COc1nnc(-c2ccccc2)s1	MLLE-PAM2 inh 39
NC(=O)c1ccc(NC(=O)COC(=O)c2ccc(Br)o2)cc1	none (no result: PABP FP inh, eIF4H FP inh, PERK inhibitor, eIF4E-4G inh)
COc1cc(OC)c(/C=N/NC(=O)c2ccc(NC(C)=O)cc2)cc1Br	eIF4E-4G inh 42
CCOc1ccccc1NC(=O)COC(=O)C1CC(=O)N(c2c(C)cccc2C)C1 (stereo not drawn)	none (no result: PERK inhibitor, eIF4E-4G inh)
CCC12C(=Nc3c(Cl)cccc31)C[C@@H]1CCN3C(=O)CCC[C@H]2[C@H]13 (stereo partly drawn)	none (no result: PABP FP inh, eIF4H FP inh, PERK inhibitor, eIF4E-4G inh)
CC1=NN(Cc2ccccc2)C(=O)/C1=C\c1ccc(N(C)C)cc1	none
COc1cccc(NC(=O)CN(C)C(C)C(=O)N2CCCC2)c1 (stereo not drawn)	none (no result: PABP FP inh, eIF4H FP inh, PERK inhibitor, eIF4E-4G inh)
COc1ccc(OC)c(-c2c3cc(O)c(=O)cc-3oc3cc(O)c(O)cc23)c1	eIF4H FP inh inconclusive, eIF4E-4G inh 51[fluorescence artefact?]
S=C(c1ccc(N2CCOCC2)cc1)N1CCOCC1	MLLE-PAM2 inh 38
O=C(c1noc2c1CSc1ccccc1-2)N1CCN(c2ccc(Cl)cc2)CC1	none (no result: PERK inhibitor, eIF4E-4G inh)
COc1ccc(S(=O)(=O)Nc2ccc3c(c2)C(=O)N([C@H](C)CO)C[C@H](C)[C@@H](CN(C)C(=O)NC2CCCCC2)O3)cc1	none (no result: PABP FP inh, eIF4H FP inh, PERK inhibitor, eIF4E-4G inh)
Cc1ccccc1-c1nnc2s/c(=C\c3ccc(N(C)C)cc3)c(=O)n12	PABP FP inh 91, eIF4H FP inh 82 (no result: PERK inhibitor, MLLE-PAM2 inh, eIF4E-4G inh)
COc1ccc(/C=C2\SC(=O)N(CCCC(=O)Nc3ccc(C(=O)O)cc3)C2=O)cc1	none (no result: PABP FP inh, eIF4H FP inh, PERK inhibitor, eIF4E-4G inh)
COc1cc(OC)cc(C(=O)NC(=S)Nc2ccc3c4c(cccc24)CC3)c1	none
N#C/C(=C/c1ccccc1OCc1ccc(F)cc1)c1ccc(C(=O)O)cc1	PABP FP inh 65 (no result: PERK inhibitor, eIF4E-4G inh)
Cc1ccc(NC(=O)CN2C(=O)S/C(=C\c3cccn3-c3cccc(C(=O)O)c3)C2=O)c(C)c1	PABP FP inh 41, eIF4H FP inh 91
